This note sets out measurements from PubChem BioAssay (EPA / NIEHS).

Where “and” joins values, the source holds several entries; their conditions need not be identical. Identical values can stand only once. A structure can be active in one record and inactive in another. Calls of active or inactive are those of the source. How the source made its calls: active means hit-call score of the fitted dose curve at least 0.9, where 1 is the maximum; inactive means score below 0.9.

A short description of assay [1]: BSK_BT_PBMCCytotoxicity: PBMC Cytotoxicity Assessment in the BioMAP Diversity Plus: BT Assay (AID 2284225).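 Further: PBMC viability measured by Alamar Blue dye reduction fluorescence.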 The note with it: primary human B cells with PBMC. Summed up:
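75,000 cells/well; cpd 1 h → SEB + TSST-1 (20 ng/mL final each) → 90 h → Alamar Blue 6 h → fluor. 546/580 nm. DMSO = neg. control/baseline.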

Read-out in assay [2]: Secreted IgG (sIgG), gene 3500
Kind of assay: BSK_BT_sIgG: BioMAP Diversity Plus: BT Assay for Secreted IgG (sIgG) Biomarker Activity (AID 2284226). The settings on record: primary human B cells with PBMC. An outline of the steps: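 B cells co-cultured with PBMC were dosed with chemical and secreted IgG quantified by ELISA at 24 h. Activity was fitted in the positive direction relative to DMSO as negative control and baseline.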

Assay [3] in a line: BSK_BT_Bcell_Proliferation: Viability Assessment in the BioMAP Diversity Plus: BT Assay for B cell Proliferation (AID 2284227). The settings on record: primary human B cells with PBMC. An outline of the steps: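 SRB-based protein staining (0.1% SRB after 10% TCA fixation, 560 nm) quantifies proliferation in human B cells co-cultured with PBMC, 72 h post-dosing, with signal gain scored relative to DMSO negative control.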

Read-out in assay [4]: Interleukin 6 (IL6), IL6 (gene 3569)
Kind of assay: BSK_BT_xIL6: BioMAP Diversity Plus: BT Assay for Interleukin 6 (IL6) Biomarker Activity (AID 2284228). The note with it: primary human B cells with PBMC. An outline of the steps: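 Chemical added to human B cell/PBMC co-culture → 24 h → supernatant IL-6 by Luminex xMAP → fit vs DMSO baseline, upward direction.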

Read-out in assay [5]: Interleukin 17A (IL17A), IL17A (gene 3605)
Kind of assay: BSK_BT_xIL17A: BioMAP Diversity Plus: BT Assay for Interleukin 17A (IL17A) Biomarker Activity (AID 2284229). The settings on record: primary human B cells with PBMC. Summed up: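 Chemicals were added to a human B cell and PBMC co-culture. After 24 h, secreted IL-17A was measured with Luminex xMAP. Curves were fitted in the positive direction, with DMSO wells as baseline.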

Read-out in assay [6]: Tumor necrosis factor (Homo sapiens) (UniProt P01375)
Kind of assay: BSK_BT_xTNFa: BioMAP Diversity Plus: BT Assay for Tumor necrosis factor alpha (TNF-alpha) Biomarker Activity (AID 2284230). The settings on record: primary human B cells with PBMC. An outline of the steps: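 Compounds were added to a B cell plus PBMC co-culture, and after 24 h secreted TNF-alpha was quantified with Luminex xMAP technology, with responses fitted upward from the DMSO control.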

Read-out in assay [7]: Vascular cell adhesion molecule 1 (VCAM1), VCAM1 (gene 7412)
Kind of assay: BSK_MyoF_VCAM1: BioMAP Diversity Plus: MyoF Assay for Vascular cell adhesion molecule 1 (VCAM1) Biomarker Activity (AID 2284231). The note with it: primary human lung fibroblasts. Summed up:
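Steps: fibroblasts from human lung exposed to compound; biomarker quantified by ELISA at 24 h; values analysed for upward change over the DMSO baseline.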

Read-out in assay [8]: Collagen I, COL1A1 (gene 1277)
Kind of assay: BSK_MyoF_CollagenI: BioMAP Diversity Plus: MyoF Assay for Collagen I Biomarker Activity (AID 2284238). The settings on record: primary human lung fibroblasts. An outline of the steps: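 Multiplexed primary human lung fibroblast system; Collagen I measured by ELISA at 24 h post-dose. Increases are referenced to DMSO.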

Read-out in assay [9]: Collagen III, COL3A1 (gene 1281)
Kind of assay: BSK_MyoF_CollagenIII: BioMAP Diversity Plus: MyoF Assay for Collagen III Biomarker Activity (AID 2284239). The note with it: primary human lung fibroblasts. Summed up:
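Compounds are added to primary human lung fibroblasts and left for 24 hours. Collagen III is then quantified by ELISA. Analysis takes DMSO as baseline and fits increases in signal.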

Assay [10] in a line: CCTE_Mundy_HCI_hNP1_Casp3_7: CCTE's Caspase-Glo 3/7 Assay in human neuroprogenitor cells for Apoptosis, Mundy Lab (AID 2284240). An outline of the steps: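 Neuroepithelial-lineage stem cells from WA09 embryonic cells were treated with chemicals after 40–44 h of culture. Twenty-four hours later, caspase-3/7 activation was detected luminescently after a 30 min room-temperature reagent step, with DMSO as baseline.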

Sequence of Tumor necrosis factor (Homo sapiens) (P01375 whole entry, looked up): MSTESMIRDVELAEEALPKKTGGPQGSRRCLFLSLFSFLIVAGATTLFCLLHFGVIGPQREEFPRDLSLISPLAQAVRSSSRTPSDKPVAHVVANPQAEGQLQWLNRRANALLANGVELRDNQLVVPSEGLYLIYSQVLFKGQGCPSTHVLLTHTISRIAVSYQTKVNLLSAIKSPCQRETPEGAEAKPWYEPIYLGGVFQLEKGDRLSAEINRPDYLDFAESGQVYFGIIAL

Turning to `CNS(=O)(=O)C(F)(F)C(F)(F)C(F)(F)C(F)(F)C(F)(F)C(F)(F)C(F)(F)C(F)(F)F`, the result in assay [1], in assay [2], in assay [3], in assay [4], in assay [5] and in assay [6] was inactive. Also, the result in [7], in assay [8] and in [9] was inactive. Further, the AC50 was 27.6 µM (active) in assay [2] and 44.9 µM (active) in [6].

As for `Cc1cc(O)c(C(C)(C)C)cc1C(C)(C)C`, the AC50 in [1] was 26.5 µM (active); in assay [2], 12.9 µM (active); in [3], 26.1 µM (active); in assay [4], 17.2 µM (active); in assay [5], 20 µM (active); in [6] it was 33.3 µM (active). The figures for the AC50 in assay [7], in assay [8] and in assay [9] were 3.83 µM (active), 4.19 µM (active) and 5.41 µM (active), respectively.

`CN(C(=O)C(F)(F)C(F)(F)C(F)(F)F)[Si](C)(C)C`: the outcome in assay [1], in assay [2], in assay [3], in assay [4], in assay [5] and in assay [6] was inactive. Also, the result in assay [7], in [8] and in [9] was inactive.

Regarding `O=C(Cl)C(F)(F)C(F)(F)C(F)(F)C(F)(F)C(F)(F)C(F)(F)C(F)(F)F`, the AC50 in assay [1] was 24.7 µM (active). The result in assay [1], in assay [2], in [3], in assay [4], in assay [5] and in assay [6] was inactive. The outcome in assay [7], in assay [8] and in [9] was inactive.

Regarding `Cc1ccc(O)c(-n2nc3ccccc3n2)c1`, the result in assay [1], in [2], in assay [3], in assay [4], in [5] and in assay [6] was inactive. Besides, the outcome in assay [7], in assay [8] and in assay [9] was inactive.

As to `C=CC(=O)OCC(F)(F)C(F)(F)C(F)(F)C(F)(F)C(F)(F)C(F)(F)C(F)(F)C(F)F`, the AC50 is 32.5 µM (active) and 22.7 µM (active) in [1]; 46.2 µM (active) in assay [2]; 44.8 µM (active) and 30 µM (active) in assay [3]; 33.7 µM (active) and 14.4 µM (active) in assay [4]; 30 µM (active) and 27.2 µM (active) in [5]; 35.1 µM (active) and 6.23 µM (active) in assay [6]. For the same compound, in assay [7], the AC50 is 27.2 µM (active) and 37.2 µM (active). Moreover, the result in assay [2], in assay [8] and in assay [9] was inactive.

Turning to `FC(F)(F)C(F)(F)C(F)(F)C(F)(F)C(F)(F)C(F)(F)C(F)(F)CCI`, the result in assay [1], in assay [2], in [3], in assay [4], in assay [5] and in assay [6] was inactive. The outcome in [7], in assay [8] and in assay [9] was inactive.

With `NCC(F)(F)C(F)(F)C(F)(F)C(F)(F)C(F)(F)C(F)(F)C(F)(F)C(F)(F)F`, the outcome in assay [1], in assay [2], in assay [3], in [4], in assay [5] and in assay [6] was inactive. The result in [7], in assay [8] and in assay [9] was inactive.

In the case of `NC(=O)C(F)(F)C(F)(F)C(F)(F)C(F)(F)C(N)=O`, the outcome in assay [1], in assay [2], in assay [3], in assay [4], in [5] and in [6] was inactive. The outcome in assay [7], in assay [8], in [9] and in assay [10] was inactive. Further, the AC50 in assay [6] was 0.221 µM (active).

Regarding `CC1=CC2C3C=CC(C3)C2C1C` (stereo not drawn), the outcome in [1], in [3], in assay [5], in [6], in assay [7] and in [8] was inactive. In addition, the result in [9] was inactive. The values for the AC50 in assay [2] and in assay [4] were 20 µM (active) and 16.7 µM (active), respectively.

Consider `O=C1C=CC(=O)N1c1ccc(Cc2ccc(N3C(=O)C=CC3=O)cc2)cc1`, for which the AC50 is 4.43 µM (active) in assay [1]; 2.18 µM (active) in assay [2]; 3.64 µM (active) in assay [3]; 3.09 µM (active) in [4]; 1.99 µM (active) in [5]; 4.89 µM (active) in assay [6]. The AC50 in assay [7] was 3.05 µM (active); in [8] it was 2.69 µM (active); in assay [9], 3.46 µM (active).

For the compound `OCC(F)(F)C(F)(F)C(F)(F)C(F)(F)C(F)(F)C(F)(F)C(F)(F)C(F)(F)CO`, the AC50 is 46.1 µM (active) and 47.5 µM (active) in [1]; 49.8 µM (active) and 47.1 µM (active) in [2]; 46.8 µM (active) and 47.9 µM (active) in assay [3]; 48.7 µM (active) in assay [4]; 51.3 µM (active) and 19.6 µM (active) in [5]; 45.6 µM (active) and 54 µM (active) in assay [6]. Further, the AC50 in [7] is 47.9 µM (active) and 45.4 µM (active); in assay [8], 40.4 µM (active); in [9] it was 37.1 µM (active) and 45.7 µM (active). In addition, the result in assay [8] was inactive.

On to `CO[Si](C)(CCC(F)(F)C(F)(F)C(F)(F)C(F)(F)C(F)(F)C(F)(F)F)OC`, for which the outcome in assay [1], in assay [2], in assay [3], in assay [4], in [5] and in [6] was inactive. Moreover, the outcome in assay [7], in [8] and in assay [9] was inactive.

For `O=C(O)C(F)(F)C(F)(F)C(F)(F)C(F)(F)C(F)(F)C(F)(F)C(F)F`, the result in assay [1], in assay [2], in assay [3], in [4], in [5] and in assay [6] was inactive. Also, the result in assay [7], in assay [8] and in [9] was inactive. Moreover, in assay [3], the AC50 is 21.8 µM (active).

As to `Brc1nc2ccccc2s1`, the outcome in assay [1], in [2], in [3], in assay [5], in assay [6] and in assay [7] was inactive. Besides, the result in [8] and in assay [9] was inactive. Also, the AC50 in assay [4] was 0.338 µM (active).

For `O=S(=O)(OCC(F)(F)F)C(F)(F)C(F)(F)C(F)(F)C(F)(F)F`, the AC50 in [1] was 8.88 µM (active); in [6], 3.48 µM (active). In addition, the outcome in [1], in assay [2], in [3], in assay [4], in assay [5] and in [6] was inactive. Further, the outcome in assay [7], in [8] and in assay [9] was inactive.

With `OCC(O)CC(F)(F)C(F)(F)C(F)(F)C(F)(F)C(F)(F)C(F)(F)C(F)(F)C(F)(F)F` (stereo not drawn), the result in assay [1], in assay [2], in assay [3], in [4], in assay [5] and in [6] was inactive. Besides, the result in [7], in assay [8] and in [9] was inactive.
